Reference: PubChem BioAssay AID463095 (Sanford-Burnham Center for Chemical Genomics, 2010)
Some of the results follow. The source made the active and inactive calls.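 The calls were made as follows: active = proliferation increase above 40% at any of the four tested concentrations; inactive = the rest.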

Experiment: MIN6 insulinoma cell replication enhancers – MIN6 cells, mouse, confirmation (AID 463095)
Conditions: MIN6 beta-cell proliferation, ATPlite luminescence, 48 h, cells kept in 0.2% serum, scaled between 0.2% and 10% serum; series mostly up to 50 µM; proliferation increase: at the top concentration

Proliferation increase, inactive:
O=C(CSc1nc2ccccc2[nH]1)N/N=C/C=C\c1ccccc1[N+](=O)[O-] -6.1%
Cc1ccccc1NC(=S)NNC(=O)c1cccc(Br)c1 -5.1%
CCCNC(=O)CCn1nc(-c2ccccc2)c2ccccc2c1=O 5.5%
O=C(NNC(=S)NCc1ccccc1)c1ccc(OC(F)F)cc1 -6%
CC(=O)OC(C(=O)NC1CCCCC1)c1ccccc1 (stereo unspecified) -0.2%
CN(Cc1ccc(F)cc1Cl)S(=O)(=O)c1cccs1 -6.4%
OC1CN=C2Sc3ccccc3N2C1 (stereo unspecified) -3.5%
Cc1ccc(S(=O)(=O)N2CCCCC2)cc1C(=O)N1CCN(CCO)CC1 2.7%
Cc1cc(NC(=O)CSc2nc3ccccc3n2CC(C)C)no1 -5.9%
COc1ccccc1OCc1ccc(C(=O)N2CCN(C)CC2)o1 -0.1%
CCOc1ccccc1NC(=O)Nc1cc(OC)ccc1OC -1.2%
COCCNc1nc(-c2ccccc2)nc2c1oc1ccccc12 -6.4%
Fc1ccc(CNCc2ccc(Br)cc2)cc1 -3.9%
N#Cc1cccc(CN2CCC(=O)N([C@H](CO)c3ccccc3)CC2)c1 1%
Cn1nc(-c2ccccc2)c2cc([N+](=O)[O-])ccc21 1.7%
CCn1c(=O)c([N+](=O)[O-])c(NCc2ccc3c(c2)OCO3)c2ccccc21 -0.2%
Cc1nn(C(C)C(=O)NCCC2=CCCCC2)c(=O)c2nn(-c3ccccc3)c(C)c12 (stereo unspecified) -5.8%
CCOC(=O)C1=C(CC)OC(N)=C(C#N)C1c1ccc(F)cc1F (stereo unspecified) -1.9%
O=S(=O)(NCCOc1cccc2cccnc12)c1ccc(F)cc1 0.3%
COc1ccc(CCC(=O)c2ccc(OC)cc2)cc1 -4%
Cn1cc(CN2CCC(C(O)CCc3ccccc3)CC2)c(-c2ccccc2F)n1 (stereo unspecified) -5.9%
